Results on 47 molecules are retold here after PubChem BioAssay AID2685 (National Center for Advancing Translational Sciences (NCATS), 2010).

About 2,100 (0.66%) of roughly 320,000 compounds were called active. About 53% were inconclusive and are not listed. Calls come from the whole dose curve; as a rule, active = well fitted inhibition curve with a large enough effect in the signal ratio, with a control signal flat (not every such curve was filed as active); inconclusive = small, poorly fitted or top-dose-only effect, or effect the other way, or a change in a side signal; inactive = flat fitted curve, though single readings scatter; the % refers to the signal ratio. The list comes from a sample in which actives are over-represented; it also holds similar structures and randomly drawn compounds.
Potency is the fitted concentration of half-maximal effect.

This experiment can be described thus: qHTS Assay for Lipid Storage Modulators in Drosophila S3 Cells.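 For cell number change: cells counted by Cell Tracker Red CMTPX staining in the red channel.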 For lipid storage change, negative = inhibition: % is set by controls: 0 for no effect and ±100 for the full control effect. To be noted: BODIPY lipid droplet fluorescence, 18-24 h, cells fed with added oleic acid; cell number change: measured here: cell count max response; series mostly up to 46.1 µM; lipid storage change, negative = inhibition: at the top concentration. The essentials: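 Drosophila S3 cells loaded with oleic acid (400 uM, as added) and compounds at several concentrations; lipid droplets imaged by 488-nm laser-scanning cytometry, 500–530 nm intensity and object ratio to cell channel. Percent activity normalized to 20 uM Triacsin C.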
Take `COc1ccccc1C(C)NC(=O)c1cc(=O)[nH]c2ccccc12` (stereo not drawn): the call was inactive and the cell number change is -5.13%. In the case of `CCCCOc1ccc(C(=O)N=c2sccn2C)cc1OC`, the “lipid storage change, negative = inhibition” value is -21.4% (inactive) and the cell number change was -1.16%. As for `O=[N+]([O-])c1cccc(S(=O)(=O)N/N=C/c2ccc(O)cc2)c1`, the “lipid storage change, negative = inhibition” value was -15% (inactive). Regarding `CC(C)(C)OC(=O)N1CCC(C(=O)O)CC1`, the “lipid storage change, negative = inhibition” value was 3.97% (inactive) and the cell number change was determined as 14%. Take `N#Cc1ncc(Cc2ccccc2)nc1C#N`: the Potency is 7.31 µM (active) and the cell number change is -22.9%. As for `Nc1c(C(=O)c2cccs2)sc2nsc(SCCN3CCCCC3)c12`, the Potency was 13 µM (active) and the cell number change was 11.5%. For `Cn1c(SCc2ccccc2Cl)nc2c1c(=O)[nH]c(=O)n2C`, the result was inactive and the cell number change worked out at 3.04%. On to `CCCC(C)c1nnc(NC(=O)C2CCCO2)s1` (stereo not drawn), for which the result was inactive. Take `CC1CN(C(=O)c2ccc(C(=O)c3ccccc3)cc2)CC(C)O1` (stereo not drawn): the call was inactive and the cell number change is -18.7%.

For `Cc1nc(C)c(C(=O)OCC(=O)Nc2cccc(C)c2C)s1`, the Potency is 16.4 µM (active) and the cell number change was -21.3%. Take `Nc1c(C(=O)NC2CCCCC2)nsc1C(=O)OCC(=O)NC1CCCCC1`: the “lipid storage change, negative = inhibition” value was 22.9% (inactive) and the cell number change was determined as -16.5%. Turning to `Cc1cccc(OCc2cc(-c3ccccc3)no2)c1C`, the “lipid storage change, negative = inhibition” value was 26% (inactive) and the cell number change is 19.4%. In the case of `Cc1ccc(Cn2nnnc2CN2CCC(O)(c3cccnc3)CC2)cc1`, the “lipid storage change, negative = inhibition” value was 14.9% (inactive) and the cell number change was 1.82%. As for `CN(C)c1ccc(C(=S)N2CCN(Cc3ccccc3)CC2)cc1`, the “lipid storage change, negative = inhibition” value was 10.1% (inactive) and the cell number change was -4.36%. As to `CC1CC(c2ccccc2)=Nc2ccccc2N1` (stereo not drawn), the Potency was 0.82 µM (active) and the cell number change is 13.7%. In the case of `Cc1ccc(Nc2nc(-c3ccncc3)nc3ccccc23)cc1`, the “lipid storage change, negative = inhibition” value is 6.48% (inactive) and the cell number change turned out to be -7.93%. Taken in the same sequence, the figures for `CCCN(CCC)C(=O)Cn1c(=O)n(CCCC(=O)NCc2ccco2)c(=O)c2sccc21` were -0.536% (inactive) and 2.76%. On to `COc1ccc(C2C(C(=O)c3ccco3)=C(O)C(=O)N2CC2CCCO2)c(OC)c1` (stereo not drawn), for which the “lipid storage change, negative = inhibition” value was -8.33% (inactive) and the cell number change was -0.87%. As for `Cc1ccccc1NS(=O)(=O)c1ccc(C(=O)N2CCCCCC2)cc1`, the “lipid storage change, negative = inhibition” value was 24.1% (inactive) and the cell number change was 4.54%. As for `CC1=NN(C(N)=S)C(=O)C1N=Nc1ccccc1Cl` (stereo not drawn), the Potency is 6.51 µM (active) and the cell number change stood at -28.8%. For the molecule `COc1cc(CO)cc(Br)c1OCC(=O)O`, the Potency was 2.06 µM (active) and the cell number change was 9.61%. As for `O=C(Nc1c2c(nn1-c1ccccc1)CS(=O)C2)c1ccc2c(c1)OCO2` (stereo not drawn), the “lipid storage change, negative = inhibition” value is -19.3% (inactive) and the cell number change amounted to 12.2%. On to `CC1Cc2ccccc2N1C(=O)COC(=O)C1=COCCO1` (stereo not drawn), for which the call was inactive and the cell number change came out at -1.1%. Turning to `COc1ccc(NC(=O)Nc2ccc3c(c2)CCC3)c(OC)c1`, the “lipid storage change, negative = inhibition” value is -7.77% (inactive) and the cell number change was 9.57%. Regarding `Nc1ncc(Br)cc1S(=O)(=O)Nc1cc(C(F)(F)F)cc(C(F)(F)F)c1`, the Potency was 0.58 µM (active) and the cell number change was determined as -15.9%.

Turning to `Cc1ccc(-n2ncc(C(=O)O)c2C2CCN(C(=O)OC(C)(C)C)CC2)cc1`, the “lipid storage change, negative = inhibition” value was 1.24% (inactive) and the cell number change was -23.6%. For `CCc1nnc(NC(=O)CSc2nccn2-c2cccc(C)c2)s1` the same measures were 1.38% (inactive) and 0.532%. `Cc1ccc(NC(=O)N2CCCC(C(=O)O)C2)cc1` (stereo not drawn): the “lipid storage change, negative = inhibition” value is -5.95% (inactive) and the cell number change turned out to be -2.63%. Take `Cc1ccc(NS(=O)(=O)c2cc(C(=O)O)ccc2Cl)c(C)c1`: the “lipid storage change, negative = inhibition” value is 6.34% (inactive) and the cell number change turned out to be -3.54%. In the case of `CCc1nc2ccccc2n1CCC(=O)O`, the “lipid storage change, negative = inhibition” value is -5.95% (inactive) and the cell number change worked out at -14.7%.

With `COc1cc(C(=O)NCc2nnc(SCC(=O)N3CCCCC3)o2)cc(OC)c1OC`, the Potency is 18.4 µM (active) and the cell number change was 4.42%. For the molecule `CCOCCCNC(=O)CN1C(=O)c2cccc3cccc1c23`, the molecule was called inactive and the cell number change was -5.29%.

Consider `COc1ccc(CN(Cc2ccc(OC)cc2)S(=O)(=O)c2ccc(-n3cnnn3)c(C)c2)cc1`, for which the “lipid storage change, negative = inhibition” value was -11.8% (inactive) and the cell number change came to -0.43%. Turning to `Cc1ccc(NS(=O)(=O)c2ccc(NC(=O)C3CCCO3)cc2)cc1` (stereo not drawn), the result was inactive and the cell number change was -28.7%. With `COc1ccccc1-n1c(-c2ccc(F)cc2)coc1=O`, the result was inactive and the cell number change is 9.35%. Regarding `Cc1ccc(OCc2ccc(C(=O)NCC3CCCO3)cc2)cc1` (stereo not drawn), the “lipid storage change, negative = inhibition” value was 8.3% (inactive) and the cell number change is 13.4%. For `O=C(c1cccc(Cl)c1)N1CCCC(C(=O)N2CCCCCC2)C1` (stereo not drawn) the same measures were -16.5% (inactive) and -0.867%. As to `Cc1cc(OCC(=O)NCc2ccncc2)c2c(C)c(C)c(=O)oc2c1`, the molecule was called inactive and the cell number change was found to be 8.73%.

Regarding `Cc1cccc(C(=O)Nc2sc3c(c2C#N)CCCCC3)c1`, the “lipid storage change, negative = inhibition” value was -3.22% (inactive) and the cell number change was -20.2%. For `Cn1cc(/C=C/C(=O)N2CCCC(C(=O)c3cccc4ccccc34)C2)cn1` (stereo not drawn) the same measures were -4.39% (inactive) and 8.66%. Taken in the same sequence, the figures for `Cc1cccc(C)c1NC(=O)N1C2CCC1CC(O)(c1cccnc1)C2` (stereo not drawn) were 0.613% (inactive) and 9.99%. In the case of `O=C(c1cc(COc2ccc3ncccc3c2)on1)N1CCCC1`, the Potency was 7.31 µM (active) and the cell number change came out at -24%. Regarding `COC(=O)c1ccc(CON2C(=O)c3ccccc3C2=O)cc1`, the outcome was inactive and the cell number change was -3.96%.

On to `COc1ccc(Cl)cc1NC(=O)CCn1c(=O)oc2ccccc21`, for which the “lipid storage change, negative = inhibition” value is -13.1% (inactive). Turning to `CCC1CCCCN1C(=O)CSc1nnc(CNC(=O)c2cc(OC)c(OC)c(OC)c2)o1` (stereo not drawn), the molecule was classed as inactive. `CCCCC(=O)Nc1ccc(C(=O)N2CCN(C)CC2)cc1`: the “lipid storage change, negative = inhibition” value was 13.2% (inactive).

Take `N#C/C(=C\c1ccccc1OCC(=O)O)c1nc2ccccc2[nH]1`: the “lipid storage change, negative = inhibition” value is -13.5% (inactive).
